Reference: the supplement of paper PMC10849652
Targets with a hit are over-represented here; the source holds about 8,800 in all. About 0.5% of all pairs of compound and target were hits.

Key:
Assay in all cases: log2 fold change, soluble protein after heating vs DMSO (PISA); higher = thermal stabilisation; K562 lysate, 10 uM; active = over 0.2 and 3.5 SD of the protein, either way, in both replicates (recomputed)
ibrutinib = compound: C=CC(=O)N1CCC[C@@H](n2nc(-c3ccc(Oc4ccccc4)cc3)c3c(N)ncnc32)C1 [ibrutinib]
Method in brief: (§1)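 Thermal stability, expressed as log-two fold change relative to solvent controls, is given from duplicates. Crude K562 extract in PBS pH 7.4 with 1 mM MgCl2, at 1 mg/mL protein, was treated with 10 μM compound for 30 min and heated in aliquots for 3 min across 48°C-58°C. After pooling, adjustment to 0.5% NP-40 at 4°C and centrifugation at 21,000xg for 90 min, supernatant protein was measured by TMTpro 16plex LC-MS/MS with channel sums equalised.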

[1] = compound: CC(=O)c1cnc2ccc(-c3cc(Cl)c(O)c(Cl)c3)nc2c1N[C@H]1CC[C@H](CN(C)C)CC1
Method in brief: as §1

ralimetinib = compound: CC(C)(C)Cn1c(N)nc2ccc(-c3[nH]c(C(C)(C)C)nc3-c3ccc(F)cc3)nc21 [ralimetinib]
Method in brief: as §1

[2] = compound: CC(C)(O)CC(=O)NCCn1ccc2ncnc(Nc3ccc(Oc4cccc(C(F)(F)F)c4)c(Cl)c3)c21
Method in brief: as §1

[3] = compound: CC(C)C1=C2N=C(C=C(N2N=C1)NCC3=CC=CC=C3)NCCCCCCN
Method in brief: as §1

[4] = compound: CC1=C(C(CC(=O)N1)C2=CC=C(C=C2)C(F)(F)F)C(=O)NC3=C(C=C4C(=C3)C=NN4)F
Method in brief: as §1

[5] = compound: CC1=C(C2=C(C=C1)C(=O)C3=CC=CC=C3N2CCCN)C
Method in brief: as §1

[6] = compound: CC1=C(C=C(C=C1)NC(=O)C2=CC(=CC=C2)C(C)(C)C#N)NC3=CC4=C(C=C3)N=CN(C4=O)C
Method in brief: as §1

[7] = compound: CC1=C(C=C(C=C1)NC(=O)C2=CC(=CC=C2)N(C)C)NC(=O)C3=CC=C(C=C3)O
Method in brief: as §1

[8] = compound: CC1=CC=C(C=C1)SC2=C3C=C(SC3=CN=C2)C(=O)N
Method in brief: as §1

vemurafenib = compound: CCCS(=O)(=O)Nc1ccc(F)c(C(=O)c2c[nH]c3ncc(-c4ccc(Cl)cc4)cc23)c1F [vemurafenib]
Method in brief: as §1

[9] = compound: CCCS(=O)(=O)Nc1ccc(F)c(C(=O)c2c[nH]c3ncc(Cl)cc23)c1F
Method in brief: as §1

barasertib = compound: CCN(CCCOc1ccc2c(Nc3cc(CC(=O)Nc4cccc(F)c4)[nH]n3)ncnc2c1)CCOP(=O)(O)O [barasertib]
Method in brief: as §1

[10] = compound: CC[C@@H]1C(=O)N(C)c2cnc(Nc3ccc(C(=O)NC4CCN(C)CC4)cc3OC)nc2N1C1CCCC1
Method in brief: as §1

volasertib = compound: CC[C@@H]1C(=O)N(C)c2cnc(Nc3ccc(C(=O)N[C@H]4CC[C@H](N5CCN(CC6CC6)CC5)CC4)cc3OC)nc2N1C(C)C [volasertib]
Method in brief: as §1

[11] = compound: CCn1c(C(=O)N(C2CC2)C2CC2)cc2c3c(ncn3C)c(Nc3cc(C)n(C)n3)nc21
Method in brief: as §1

[12] = compound: CCn1cc(-c2ccnc3[nH]c(-c4cccc(CN(C)C)c4)cc23)c(-c2ccc(NC(=O)N(C)C)cc2)n1
Method in brief: as §1

[13] = compound: CN1CCC(CNc2ccc3ncc(-c4cccc(OC(F)(F)F)c4)n3n2)CC1
Method in brief: as §1

saracatinib = compound: CN1CCN(CCOc2cc(OC3CCOCC3)c3c(Nc4c(Cl)ccc5c4OCO5)ncnc3c2)CC1 [saracatinib]
Method in brief: as §1

sotrastaurin = compound: CN1CCN(c2nc(C3=C(c4c[nH]c5ccccc45)C(=O)NC3=O)c3ccccc3n2)CC1 [sotrastaurin]
Method in brief: as §1

Measured: log2 fold change

CORO1A (UniProt P31146)
UniProt P31146, sequence (P31146 whole entry, looked up): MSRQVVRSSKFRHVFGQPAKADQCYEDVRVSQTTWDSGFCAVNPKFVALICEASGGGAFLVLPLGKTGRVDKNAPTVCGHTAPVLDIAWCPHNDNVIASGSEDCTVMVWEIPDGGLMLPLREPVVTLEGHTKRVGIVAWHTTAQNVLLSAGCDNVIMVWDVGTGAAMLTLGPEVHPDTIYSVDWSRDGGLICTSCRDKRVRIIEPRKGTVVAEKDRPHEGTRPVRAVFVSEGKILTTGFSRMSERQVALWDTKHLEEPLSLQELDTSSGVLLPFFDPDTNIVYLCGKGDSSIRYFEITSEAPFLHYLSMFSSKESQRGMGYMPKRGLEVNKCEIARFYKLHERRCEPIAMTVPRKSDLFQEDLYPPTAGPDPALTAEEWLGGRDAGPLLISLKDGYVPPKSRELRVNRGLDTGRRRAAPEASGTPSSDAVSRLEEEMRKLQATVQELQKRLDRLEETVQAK
inactive: ibrutinib 0.028 | [1] -0.031 | ralimetinib -0.015 | [2] -0.021 | [3] 0.055 | [4] 0.018 | [5] -0.107 | [6] 0.025 | [7] -0.036 | [8] 0.012 | vemurafenib -0.021 | [9] -0.001 | barasertib 0.013 | [10] 0.025 | volasertib -0.035 | [11] 0.11 | [12] -0.113 | [13] 0.021 | saracatinib -0.169 | sotrastaurin -0.007

CXXC1 isoform 2 (UniProt Q9P0U4)
UniProt Q9P0U4, sequence (Q9P0U4 whole entry, looked up): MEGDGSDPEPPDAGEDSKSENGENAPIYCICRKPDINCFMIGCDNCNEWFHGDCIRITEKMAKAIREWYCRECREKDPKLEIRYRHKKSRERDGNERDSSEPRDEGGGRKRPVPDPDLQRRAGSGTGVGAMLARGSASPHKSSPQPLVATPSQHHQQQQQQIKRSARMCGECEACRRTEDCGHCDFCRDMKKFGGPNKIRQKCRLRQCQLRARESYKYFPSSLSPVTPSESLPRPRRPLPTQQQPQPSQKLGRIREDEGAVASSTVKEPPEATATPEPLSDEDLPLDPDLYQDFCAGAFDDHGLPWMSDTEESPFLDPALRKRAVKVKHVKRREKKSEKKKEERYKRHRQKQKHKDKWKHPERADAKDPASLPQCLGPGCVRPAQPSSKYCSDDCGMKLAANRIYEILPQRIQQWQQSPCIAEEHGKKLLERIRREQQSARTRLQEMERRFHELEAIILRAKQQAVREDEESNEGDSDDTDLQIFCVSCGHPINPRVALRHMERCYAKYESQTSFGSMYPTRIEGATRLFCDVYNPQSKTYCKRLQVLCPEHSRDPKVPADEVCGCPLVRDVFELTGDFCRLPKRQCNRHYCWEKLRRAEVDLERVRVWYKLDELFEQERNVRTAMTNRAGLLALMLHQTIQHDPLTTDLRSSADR
inactive: ibrutinib -0.034 | [1] -0.078 | ralimetinib 0.013 | [2] -0.089 | [3] -0.005 | [4] -0.01 | [5] 0.082 | [6] 0.004 | [7] 0.061 | [8] -0.155 | vemurafenib -0.029 | [9] -0.117 | barasertib -0.02 | [10] -0.256 | volasertib -0.027 | [11] 0.031 | [12] -0.072 | [13] 0.041 | saracatinib -0.066 | sotrastaurin -0.04

CSK (UniProt P41240)
inactive: [1] 0.242 | ralimetinib 0 | [2] 0.181 | [3] 0 | [4] -0.086 | [5] -0.04 | [7] -0.015 | [8] -0.054 | vemurafenib 0.43 | [9] 0.304 | barasertib 0.187 | [10] -0.046 | volasertib -0.09 | [11] -0.068 | [12] 0.015 | [13] 0.096 | saracatinib 0.37 | sotrastaurin -0.043
active: ibrutinib 0.891 | [6] 0.626

DES (UniProt P17661)
UniProt P17661, sequence (P17661 whole entry, looked up): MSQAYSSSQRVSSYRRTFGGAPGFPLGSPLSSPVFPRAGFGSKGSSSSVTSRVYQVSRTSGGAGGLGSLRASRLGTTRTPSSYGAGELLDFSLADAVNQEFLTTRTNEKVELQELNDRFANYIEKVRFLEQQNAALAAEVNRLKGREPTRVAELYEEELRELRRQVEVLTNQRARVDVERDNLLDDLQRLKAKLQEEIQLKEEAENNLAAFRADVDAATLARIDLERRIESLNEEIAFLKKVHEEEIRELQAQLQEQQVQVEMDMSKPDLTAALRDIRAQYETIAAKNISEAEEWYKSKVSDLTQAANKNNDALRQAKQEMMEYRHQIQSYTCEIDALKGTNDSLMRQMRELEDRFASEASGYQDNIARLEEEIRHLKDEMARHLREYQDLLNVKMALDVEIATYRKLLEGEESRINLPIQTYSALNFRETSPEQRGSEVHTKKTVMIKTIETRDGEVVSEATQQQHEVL
inactive: ibrutinib 0.044 | [1] 0 | ralimetinib 0.025 | [2] -0.16 | [3] -0.01 | [4] -0.026 | [5] -0.045 | [6] 0.057 | [7] -0.017 | [8] -0.057 | vemurafenib 0.084 | [9] 0.008 | barasertib -0.001 | [10] 0.045 | volasertib 0.058 | [11] -0.026 | [13] 0.149 | saracatinib 0.106 | sotrastaurin -0.012
active: [12] -0.434

CSDE1 isoform 4 (UniProt O75534)
inactive: ibrutinib -0.007 | [1] -0.003 | ralimetinib 0.017 | [2] 0.03 | [3] 0.003 | [4] -0.013 | [5] 0.004 | [6] -0.022 | [7] 0.012 | [8] 0.009 | vemurafenib -0.002 | [9] 0.004 | barasertib 0.01 | [10] -0.083 | volasertib -0.041 | [11] 0.028 | [12] 0.069 | [13] -0.066 | saracatinib 0.003 | sotrastaurin -0.018

DHCR7 (UniProt Q9UBM7)
inactive: ibrutinib -0.026 | [1] 0.016 | ralimetinib 0.071 | [2] -0.042 | [3] -0.018 | [4] 0.01 | [5] -0.007 | [6] -0.017 | [7] -0.011 | [8] -0.002 | vemurafenib -0.02 | [9] 0.004 | barasertib 0.029 | [10] -0.061 | volasertib -0.036 | [11] 0.025 | [12] -0.033 | [13] -0.069 | saracatinib 0.017 | sotrastaurin -0.041

CSPP1 (UniProt Q1MSJ5)
UniProt Q1MSJ5, sequence (Q1MSJ5 whole entry, looked up): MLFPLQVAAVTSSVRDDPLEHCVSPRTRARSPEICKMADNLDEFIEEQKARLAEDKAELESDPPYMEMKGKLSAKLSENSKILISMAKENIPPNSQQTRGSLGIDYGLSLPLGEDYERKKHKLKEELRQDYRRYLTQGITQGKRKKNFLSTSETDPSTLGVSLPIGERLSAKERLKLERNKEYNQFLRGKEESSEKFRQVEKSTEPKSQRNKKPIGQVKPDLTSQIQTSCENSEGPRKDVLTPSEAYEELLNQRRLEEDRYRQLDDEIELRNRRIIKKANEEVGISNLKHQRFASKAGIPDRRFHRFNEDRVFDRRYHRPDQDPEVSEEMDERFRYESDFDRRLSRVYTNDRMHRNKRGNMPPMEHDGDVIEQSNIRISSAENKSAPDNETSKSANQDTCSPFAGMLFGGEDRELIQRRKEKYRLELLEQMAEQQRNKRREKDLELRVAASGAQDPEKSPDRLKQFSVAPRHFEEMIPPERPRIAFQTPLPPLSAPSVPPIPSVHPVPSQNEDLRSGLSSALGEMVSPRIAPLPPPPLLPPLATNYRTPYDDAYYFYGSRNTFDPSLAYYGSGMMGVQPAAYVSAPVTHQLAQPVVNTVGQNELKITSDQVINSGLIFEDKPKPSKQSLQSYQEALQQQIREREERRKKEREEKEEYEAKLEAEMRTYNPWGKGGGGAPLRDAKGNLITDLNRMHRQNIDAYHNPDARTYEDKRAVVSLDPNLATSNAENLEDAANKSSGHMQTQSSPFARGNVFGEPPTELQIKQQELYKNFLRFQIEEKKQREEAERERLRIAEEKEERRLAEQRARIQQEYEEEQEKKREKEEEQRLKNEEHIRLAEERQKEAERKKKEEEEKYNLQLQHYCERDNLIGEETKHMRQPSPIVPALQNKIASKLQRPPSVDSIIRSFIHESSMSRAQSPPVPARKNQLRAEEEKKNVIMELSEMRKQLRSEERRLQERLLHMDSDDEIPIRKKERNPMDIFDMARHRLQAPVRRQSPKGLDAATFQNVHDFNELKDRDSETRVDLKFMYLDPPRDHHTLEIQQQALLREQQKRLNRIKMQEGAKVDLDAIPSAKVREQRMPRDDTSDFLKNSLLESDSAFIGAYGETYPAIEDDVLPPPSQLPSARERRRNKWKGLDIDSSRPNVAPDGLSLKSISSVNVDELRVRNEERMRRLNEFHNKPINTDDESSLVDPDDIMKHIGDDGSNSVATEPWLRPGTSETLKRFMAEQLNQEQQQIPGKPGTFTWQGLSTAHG
active: [9] -0.505
inactive: ibrutinib 0.052 | [1] 0 | ralimetinib 0 | [2] 0.026 | [3] -0.023 | [4] 0 | [5] -0.015 | [6] -0.074 | [7] -0.006 | [8] 0.084 | vemurafenib 0.03 | barasertib 0.026 | [10] 0.057 | volasertib 0.125 | [11] 0.05 | [12] 0.029 | [13] -0.006 | saracatinib -0.049 | sotrastaurin -0.046

CYP51A1 (UniProt Q16850)
UniProt Q16850, sequence (Q16850 whole entry, looked up): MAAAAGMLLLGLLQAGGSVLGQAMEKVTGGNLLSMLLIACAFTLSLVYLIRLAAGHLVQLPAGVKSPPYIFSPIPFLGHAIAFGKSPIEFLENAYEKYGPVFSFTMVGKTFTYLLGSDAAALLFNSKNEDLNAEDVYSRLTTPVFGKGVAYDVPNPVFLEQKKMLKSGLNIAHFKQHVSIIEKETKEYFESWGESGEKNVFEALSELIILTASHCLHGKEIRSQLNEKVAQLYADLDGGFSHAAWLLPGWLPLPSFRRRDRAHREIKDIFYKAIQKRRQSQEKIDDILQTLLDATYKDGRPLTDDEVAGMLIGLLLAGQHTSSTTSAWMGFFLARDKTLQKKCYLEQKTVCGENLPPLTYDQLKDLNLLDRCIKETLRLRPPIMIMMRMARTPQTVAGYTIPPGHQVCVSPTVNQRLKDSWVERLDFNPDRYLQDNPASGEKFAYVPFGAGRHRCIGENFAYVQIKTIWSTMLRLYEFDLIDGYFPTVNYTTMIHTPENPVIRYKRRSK
active: ibrutinib 0.601
inactive: [1] -0.025 | ralimetinib -0.025 | [2] 0.101 | [3] 0.038 | [4] -0.017 | [5] -0.031 | [6] -0.093 | [7] 0.014 | [8] -0.099 | vemurafenib -0.014 | [9] -0.007 | barasertib -0.011 | [10] 0.053 | volasertib 0.01 | [11] -0.02 | [12] -0.103 | [13] -0.066 | saracatinib -0.043 | sotrastaurin 0.001

COG5 isoform 2 (UniProt Q9UP83)
inactive: ibrutinib 0.061 | [1] -0.036 | ralimetinib 0.074 | [2] -0.027 | [3] 0.037 | [4] -0.005 | [5] 0.04 | [6] -0.016 | [7] 0.073 | [8] 0.052 | vemurafenib 0.001 | [9] 0.06 | barasertib -0.116 | [10] -0.056 | volasertib -0.084 | [11] -0.007 | [12] -0.02 | [13] 0.01 | saracatinib 0.057 | sotrastaurin 0.08

CTPS2 (UniProt Q9NRF8)
inactive: ibrutinib 0.021 | [1] 0.006 | ralimetinib 0.017 | [2] -0.026 | [3] -0.011 | [4] 0.008 | [5] -0.004 | [6] 0.009 | [7] 0.005 | [8] -0.009 | vemurafenib 0.002 | [9] 0.01 | barasertib 0.015 | [10] -0.028 | volasertib -0.009 | [11] 0.011 | [12] -0.041 | [13] 0.058 | saracatinib 0.012 | sotrastaurin -0.044

DDX54 isoform 2 (UniProt Q8TDD1)
UniProt Q8TDD1, sequence (Q8TDD1 whole entry, looked up): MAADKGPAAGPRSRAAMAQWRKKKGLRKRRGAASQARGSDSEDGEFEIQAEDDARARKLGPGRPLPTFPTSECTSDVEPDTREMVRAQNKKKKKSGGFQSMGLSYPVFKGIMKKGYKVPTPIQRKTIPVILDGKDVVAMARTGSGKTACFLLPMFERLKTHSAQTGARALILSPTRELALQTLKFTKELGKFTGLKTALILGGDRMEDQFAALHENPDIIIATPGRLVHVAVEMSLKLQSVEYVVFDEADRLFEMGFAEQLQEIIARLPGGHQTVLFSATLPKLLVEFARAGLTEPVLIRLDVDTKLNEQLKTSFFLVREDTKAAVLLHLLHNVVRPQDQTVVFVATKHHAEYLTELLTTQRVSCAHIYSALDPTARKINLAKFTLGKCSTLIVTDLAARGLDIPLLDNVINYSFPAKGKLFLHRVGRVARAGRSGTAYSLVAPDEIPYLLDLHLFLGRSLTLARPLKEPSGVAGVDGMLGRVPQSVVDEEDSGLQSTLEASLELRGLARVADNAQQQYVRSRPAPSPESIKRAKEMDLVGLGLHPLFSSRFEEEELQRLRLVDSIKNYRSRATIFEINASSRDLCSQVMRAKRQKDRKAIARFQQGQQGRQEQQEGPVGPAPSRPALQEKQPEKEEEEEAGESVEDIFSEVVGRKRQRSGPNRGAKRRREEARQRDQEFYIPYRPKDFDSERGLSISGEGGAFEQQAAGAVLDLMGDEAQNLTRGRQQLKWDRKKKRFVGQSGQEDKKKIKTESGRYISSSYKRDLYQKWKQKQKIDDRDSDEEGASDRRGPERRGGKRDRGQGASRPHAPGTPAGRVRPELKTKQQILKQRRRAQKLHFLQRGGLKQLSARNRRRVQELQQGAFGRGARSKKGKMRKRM
inactive: ibrutinib -0.005 | [1] 0.006 | ralimetinib 0.036 | [2] 0.023 | [3] -0.001 | [4] 0.02 | [5] -0.054 | [6] -0.054 | [7] -0.006 | [8] 0.013 | vemurafenib -0.041 | [9] 0.017 | [10] -0.069 | volasertib -0.045 | [11] 0.053 | [12] -0.056 | [13] 0 | saracatinib -0.015 | sotrastaurin 0.045
active: barasertib -0.319

COTL1 (UniProt Q14019)
UniProt Q14019, sequence (Q14019 whole entry, looked up): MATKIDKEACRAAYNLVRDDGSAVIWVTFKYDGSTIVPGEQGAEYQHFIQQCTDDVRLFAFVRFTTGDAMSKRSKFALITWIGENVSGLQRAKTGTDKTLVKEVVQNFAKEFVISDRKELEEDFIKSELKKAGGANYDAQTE
active: [12] 0.37
inactive: ibrutinib 0.038 | [1] 0.001 | ralimetinib -0.025 | [2] 0.049 | [3] -0.007 | [4] -0.055 | [5] 0.02 | [6] -0.019 | [7] -0.015 | [8] -0.004 | vemurafenib -0.002 | [9] -0.017 | barasertib -0.068 | [10] 0.019 | volasertib 0.02 | [11] 0.027 | [13] -0.076 | saracatinib -0.019 | sotrastaurin -0.045

CKS1B (UniProt P61024)
UniProt P61024, sequence (P61024 whole entry, looked up): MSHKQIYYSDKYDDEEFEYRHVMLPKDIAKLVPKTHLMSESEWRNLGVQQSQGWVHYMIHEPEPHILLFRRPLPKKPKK
inactive: ibrutinib 0.049 | [1] 0.01 | ralimetinib -0.161 | [2] -0.034 | [3] 0.011 | [4] 0.055 | [5] 0 | [6] -0.059 | [7] 0.003 | [8] -0.012 | vemurafenib -0.047 | [9] -0.029 | barasertib 0.029 | [10] -0.031 | volasertib -0.018 | [11] -0.017 | [13] -0.268 | saracatinib 0.044 | sotrastaurin 0.025
active: [12] 0.391

CHORDC1 (UniProt Q9UHD1)
UniProt Q9UHD1, sequence (Q9UHD1 whole entry, looked up): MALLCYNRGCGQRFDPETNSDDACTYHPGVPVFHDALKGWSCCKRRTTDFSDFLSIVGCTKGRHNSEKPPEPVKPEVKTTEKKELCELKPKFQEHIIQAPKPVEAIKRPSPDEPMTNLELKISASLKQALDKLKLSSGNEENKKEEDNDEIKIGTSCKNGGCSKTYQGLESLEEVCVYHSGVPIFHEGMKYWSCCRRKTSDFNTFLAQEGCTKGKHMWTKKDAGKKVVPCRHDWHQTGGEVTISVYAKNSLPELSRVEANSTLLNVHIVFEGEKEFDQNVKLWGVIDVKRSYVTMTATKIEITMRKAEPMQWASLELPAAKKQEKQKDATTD
inactive: ibrutinib -0.002 | [1] 0.004 | ralimetinib -0.009 | [2] -0.001 | [3] -0.032 | [4] -0.009 | [5] 0.001 | [6] 0.023 | [7] 0.033 | [8] 0.006 | vemurafenib 0.017 | [9] -0.003 | barasertib -0.029 | [10] 0.009 | volasertib 0.02 | [11] 0.002 | [13] -0.003 | saracatinib -0.006 | sotrastaurin -0.036
active: [12] 0.288

DIAPH1 (UniProt O60610)
inactive: ibrutinib -0.028 | [1] -0.004 | ralimetinib -0.006 | [2] 0.005 | [3] -0.01 | [4] -0.009 | [5] 0.003 | [6] -0.004 | [7] 0.001 | [8] 0.004 | vemurafenib -0.002 | [9] -0.007 | barasertib 0.006 | [10] -0.001 | volasertib -0.002 | [11] 0.009 | [12] 0.091 | [13] -0.042 | saracatinib -0.006 | sotrastaurin -0.001

DNM2 (UniProt P50570)
inactive: ibrutinib 0.014 | [1] 0 | ralimetinib 0.013 | [2] 0.013 | [3] 0.018 | [4] 0.011 | [5] 0.024 | [6] -0.016 | [7] 0.006 | [8] 0.004 | vemurafenib 0.002 | [9] 0.005 | barasertib 0.037 | [10] -0.024 | volasertib -0.043 | [11] 0.029 | [12] -0.012 | [13] 0.013 | saracatinib 0.016 | sotrastaurin 0.001
